Of roughly 8,800 targets only a part is listed; those with a hit were picked by preference. About 0.5% of all pairs of compound and target were hits. A number with no mark means an inactive call.
Legend:
Experiment in all cases: log2 fold change, soluble protein after heating vs DMSO (PISA); higher = thermal stabilisation; K562 lysate, 10 uM; active = over 0.2 and 3.5 SD of the protein, either way, in both replicates (recomputed)
[1] = compound: C1=CC=C(C=C1)[C@H](COC2=CC3=C(C=C2)NC(=O)N3)NC(=O)C4=CC=CN(C4=O)CC5=CC(=C(C=C5)F)F
Summary of the method: (§1)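 Quantification was by TMTpro 16plex LC-MS/MS with equalised channel sums, applied to the supernatant after 21,000xg for 90 min. Samples were crude K562 extract at 1 mg/mL protein in PBS pH 7.4 with 1 mM MgCl2, treated with 10 μM compound for 30 min, heated for 3 min across 48°C-58°C, pooled and brought to 0.5% NP-40 at 4°C. Values are log-two fold changes in thermal stability relative to solvent controls, from duplicates.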

[2] = compound: CC1=C(SC2=C1C(=N[C@H](C3=NN=C(N32)C)CC(=O)N)C4=CC=C(C=C4)Cl)C
Summary of the method: as §1

[3] = compound: CC1=C2C(=CC=C1)N=C(N(C2=O)C3=CC=CC=C3C)CN4C=NC5=C(N=CN=C54)N
Summary of the method: as §1

[4] = compound: Cc1sc2c(c1C)C(c1ccc(Cl)cc1)=N[C@@H](CC(=O)OC(C)(C)C)c1nnc(C)n1-2
Summary of the method: as §1

[5] = compound: c1ccc([C@@H]2C[C@H]2NC2CCNCC2)cc1
Summary of the method: as §1

Sequence of UniProt P29350 (P29350 whole entry, looked up): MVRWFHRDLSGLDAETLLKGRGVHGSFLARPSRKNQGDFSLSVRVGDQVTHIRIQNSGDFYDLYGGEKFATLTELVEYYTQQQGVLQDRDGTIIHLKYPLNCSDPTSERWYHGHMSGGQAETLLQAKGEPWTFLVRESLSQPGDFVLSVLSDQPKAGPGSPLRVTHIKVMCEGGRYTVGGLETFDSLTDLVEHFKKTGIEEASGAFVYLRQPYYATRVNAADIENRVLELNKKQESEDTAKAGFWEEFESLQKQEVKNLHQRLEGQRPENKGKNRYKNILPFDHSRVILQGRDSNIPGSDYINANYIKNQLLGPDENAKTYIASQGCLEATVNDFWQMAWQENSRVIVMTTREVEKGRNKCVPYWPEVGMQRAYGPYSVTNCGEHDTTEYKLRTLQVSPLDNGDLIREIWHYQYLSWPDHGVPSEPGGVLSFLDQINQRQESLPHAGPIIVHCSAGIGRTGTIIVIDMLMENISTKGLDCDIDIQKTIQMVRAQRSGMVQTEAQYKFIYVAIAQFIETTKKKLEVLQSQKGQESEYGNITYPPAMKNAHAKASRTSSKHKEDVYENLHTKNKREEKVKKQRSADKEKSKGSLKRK
Sequence of UniProt P41247 (P41247 whole entry, looked up): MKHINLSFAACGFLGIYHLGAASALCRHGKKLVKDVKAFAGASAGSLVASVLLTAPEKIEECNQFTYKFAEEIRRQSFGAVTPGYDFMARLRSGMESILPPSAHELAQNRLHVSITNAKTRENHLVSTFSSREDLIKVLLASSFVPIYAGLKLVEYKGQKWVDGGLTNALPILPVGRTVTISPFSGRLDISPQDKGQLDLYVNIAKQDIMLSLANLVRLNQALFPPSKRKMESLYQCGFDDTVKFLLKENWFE
Sequence of UniProt Q10713 (Q10713 whole entry, looked up): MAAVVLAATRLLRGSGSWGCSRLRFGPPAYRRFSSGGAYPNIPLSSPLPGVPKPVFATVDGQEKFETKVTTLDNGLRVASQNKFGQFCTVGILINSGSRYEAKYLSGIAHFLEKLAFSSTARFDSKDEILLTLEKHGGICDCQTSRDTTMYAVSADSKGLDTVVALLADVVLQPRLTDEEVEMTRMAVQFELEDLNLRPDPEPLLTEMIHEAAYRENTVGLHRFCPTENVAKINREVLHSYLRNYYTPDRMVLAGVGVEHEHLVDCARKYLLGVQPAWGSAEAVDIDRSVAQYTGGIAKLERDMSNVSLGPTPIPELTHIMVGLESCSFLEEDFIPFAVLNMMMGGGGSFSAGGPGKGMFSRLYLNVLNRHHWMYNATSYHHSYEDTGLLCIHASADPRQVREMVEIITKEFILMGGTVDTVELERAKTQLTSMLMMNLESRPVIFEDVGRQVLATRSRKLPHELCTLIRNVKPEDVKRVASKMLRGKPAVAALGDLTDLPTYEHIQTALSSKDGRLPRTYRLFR
Sequence of UniProt Q16816 (Q16816 whole entry, looked up): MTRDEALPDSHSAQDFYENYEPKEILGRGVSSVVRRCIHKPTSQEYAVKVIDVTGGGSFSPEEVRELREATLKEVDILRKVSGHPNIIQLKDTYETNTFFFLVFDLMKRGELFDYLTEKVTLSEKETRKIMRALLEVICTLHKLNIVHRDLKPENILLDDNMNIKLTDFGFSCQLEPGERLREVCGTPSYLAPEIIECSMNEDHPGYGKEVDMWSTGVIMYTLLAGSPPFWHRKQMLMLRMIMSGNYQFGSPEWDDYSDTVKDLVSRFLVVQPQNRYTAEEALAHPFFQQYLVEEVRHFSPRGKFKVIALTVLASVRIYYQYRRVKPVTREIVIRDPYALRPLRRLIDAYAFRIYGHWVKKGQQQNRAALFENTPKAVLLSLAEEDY
Sequence of UniProt Q05397 (Q05397 whole entry, looked up): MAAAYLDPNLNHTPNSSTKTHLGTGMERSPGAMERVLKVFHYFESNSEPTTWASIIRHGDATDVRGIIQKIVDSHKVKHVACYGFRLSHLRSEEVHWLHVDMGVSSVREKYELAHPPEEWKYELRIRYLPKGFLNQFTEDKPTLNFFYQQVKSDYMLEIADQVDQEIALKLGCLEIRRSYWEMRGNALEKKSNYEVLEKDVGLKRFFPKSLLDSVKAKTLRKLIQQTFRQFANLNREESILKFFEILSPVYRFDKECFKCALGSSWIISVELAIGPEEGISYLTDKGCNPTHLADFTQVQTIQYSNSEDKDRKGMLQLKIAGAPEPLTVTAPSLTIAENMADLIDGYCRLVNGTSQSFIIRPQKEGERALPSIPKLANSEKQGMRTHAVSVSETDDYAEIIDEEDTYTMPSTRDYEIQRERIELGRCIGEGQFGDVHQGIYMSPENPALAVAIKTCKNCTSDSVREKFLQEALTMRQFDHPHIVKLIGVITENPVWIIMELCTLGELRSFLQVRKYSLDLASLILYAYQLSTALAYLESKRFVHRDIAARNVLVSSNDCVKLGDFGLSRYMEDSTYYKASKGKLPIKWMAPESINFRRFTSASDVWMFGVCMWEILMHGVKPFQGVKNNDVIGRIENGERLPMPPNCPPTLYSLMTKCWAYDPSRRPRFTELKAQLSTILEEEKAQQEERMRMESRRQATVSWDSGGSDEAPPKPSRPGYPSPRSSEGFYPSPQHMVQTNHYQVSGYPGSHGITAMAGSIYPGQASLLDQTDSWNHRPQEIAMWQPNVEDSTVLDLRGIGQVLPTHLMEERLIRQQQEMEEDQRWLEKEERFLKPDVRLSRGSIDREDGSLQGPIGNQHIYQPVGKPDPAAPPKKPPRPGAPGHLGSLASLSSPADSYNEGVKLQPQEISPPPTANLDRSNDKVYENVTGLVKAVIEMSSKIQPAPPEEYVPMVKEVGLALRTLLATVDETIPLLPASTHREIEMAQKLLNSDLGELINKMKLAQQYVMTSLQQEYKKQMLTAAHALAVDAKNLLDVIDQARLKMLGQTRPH
Sequence of UniProt P17706 (P17706 whole entry, looked up): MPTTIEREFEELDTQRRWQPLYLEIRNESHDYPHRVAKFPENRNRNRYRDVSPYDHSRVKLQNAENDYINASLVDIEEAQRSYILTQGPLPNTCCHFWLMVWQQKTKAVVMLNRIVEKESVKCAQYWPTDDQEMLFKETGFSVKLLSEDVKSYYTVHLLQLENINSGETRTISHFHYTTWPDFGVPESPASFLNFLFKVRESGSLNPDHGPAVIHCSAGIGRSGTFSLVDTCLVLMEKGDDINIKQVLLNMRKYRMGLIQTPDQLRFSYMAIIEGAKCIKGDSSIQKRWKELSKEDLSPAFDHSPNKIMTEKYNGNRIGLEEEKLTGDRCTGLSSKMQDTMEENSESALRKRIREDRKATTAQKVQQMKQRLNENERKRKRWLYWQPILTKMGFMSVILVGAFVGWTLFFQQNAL
Sequence of UniProt O94806 (O94806 whole entry, looked up): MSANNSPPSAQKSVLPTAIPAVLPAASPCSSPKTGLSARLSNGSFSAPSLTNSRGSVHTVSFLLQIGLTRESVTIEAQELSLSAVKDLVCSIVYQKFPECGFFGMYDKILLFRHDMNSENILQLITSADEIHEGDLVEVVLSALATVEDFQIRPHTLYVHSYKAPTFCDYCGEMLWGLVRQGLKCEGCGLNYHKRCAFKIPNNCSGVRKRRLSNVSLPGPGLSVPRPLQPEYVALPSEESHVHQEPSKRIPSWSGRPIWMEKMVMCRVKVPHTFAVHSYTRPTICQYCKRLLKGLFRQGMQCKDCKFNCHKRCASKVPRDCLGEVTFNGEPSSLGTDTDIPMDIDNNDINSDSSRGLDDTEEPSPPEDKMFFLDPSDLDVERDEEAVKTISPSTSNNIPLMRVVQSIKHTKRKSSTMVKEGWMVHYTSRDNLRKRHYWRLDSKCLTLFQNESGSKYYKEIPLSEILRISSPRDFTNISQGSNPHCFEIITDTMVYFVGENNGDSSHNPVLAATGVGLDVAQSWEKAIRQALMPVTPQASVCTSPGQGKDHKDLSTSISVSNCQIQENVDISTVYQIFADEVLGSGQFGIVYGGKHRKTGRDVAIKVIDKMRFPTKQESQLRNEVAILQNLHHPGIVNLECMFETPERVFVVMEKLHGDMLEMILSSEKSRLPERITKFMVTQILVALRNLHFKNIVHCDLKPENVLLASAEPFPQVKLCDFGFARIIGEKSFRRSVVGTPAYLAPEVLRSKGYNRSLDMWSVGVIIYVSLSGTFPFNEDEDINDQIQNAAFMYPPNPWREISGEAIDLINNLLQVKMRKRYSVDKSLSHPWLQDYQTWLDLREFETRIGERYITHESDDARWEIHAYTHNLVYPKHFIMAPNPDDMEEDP
Sequence of UniProt Q15173 (Q15173 whole entry, looked up): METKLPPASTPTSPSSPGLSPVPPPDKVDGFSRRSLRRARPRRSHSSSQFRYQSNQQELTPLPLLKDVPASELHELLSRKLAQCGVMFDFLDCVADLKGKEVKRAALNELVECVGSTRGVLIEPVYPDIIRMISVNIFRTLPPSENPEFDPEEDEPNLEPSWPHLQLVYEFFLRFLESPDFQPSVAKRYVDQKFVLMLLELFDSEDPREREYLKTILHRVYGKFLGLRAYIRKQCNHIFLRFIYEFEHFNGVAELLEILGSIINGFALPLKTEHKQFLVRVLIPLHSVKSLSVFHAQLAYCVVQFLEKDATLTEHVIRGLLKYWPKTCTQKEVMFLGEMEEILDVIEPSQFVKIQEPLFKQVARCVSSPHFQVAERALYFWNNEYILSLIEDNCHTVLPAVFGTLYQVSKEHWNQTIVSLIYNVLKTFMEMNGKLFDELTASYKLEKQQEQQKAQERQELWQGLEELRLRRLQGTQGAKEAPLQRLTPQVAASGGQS
Sequence of UniProt Q9UHV9 (Q9UHV9 whole entry, looked up): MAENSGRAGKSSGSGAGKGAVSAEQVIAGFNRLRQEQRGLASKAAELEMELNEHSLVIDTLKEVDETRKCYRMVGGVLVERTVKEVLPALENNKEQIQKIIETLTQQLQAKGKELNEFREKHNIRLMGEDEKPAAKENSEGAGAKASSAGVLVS
Sequence of UniProt P07737 (P07737 whole entry, looked up): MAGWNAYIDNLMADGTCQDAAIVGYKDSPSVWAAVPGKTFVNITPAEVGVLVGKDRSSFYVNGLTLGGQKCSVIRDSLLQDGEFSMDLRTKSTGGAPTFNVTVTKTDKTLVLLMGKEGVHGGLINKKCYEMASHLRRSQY

Target | log2 fold change [1] | log2 fold change [2] | log2 fold change [3] | log2 fold change [4] | log2 fold change [5]
PRPH isoform 2 (UniProt P41219) | 0.002 | -0.006 | 0.03 | -0.059 | 0.119
PDXDC1 (UniProt Q6P996) | 0.025 | 0.022 | 0.01 | 0.02 | 0.014
PIGO (UniProt Q8TEQ8) | -0.098 | -0.058 | -0.014 | -0.023 | 0.039
PIK3R1 (UniProt P27986) | -0.014 | -0.065 | 0.313 | -0.024 | -0.007
PES1 (UniProt O00541) | 0.027 | 0.016 | 0.019 | 0.016 | 0.02
PPIE (UniProt Q9UNP9) | 0.033 | -0.023 | 0.026 | -0.04 | -0.144
POLR2G (UniProt P62487) | 0.018 | 0.021 | -0.003 | 0.007 | -0.108
PIK3C3 (UniProt Q8NEB9) | -0.041 | -0.032 | -0.036 | -0.014 | -0.114
PRIM1 (UniProt P49642) | 0.009 | -0.051 | -0.018 | -0.006 | 0.047
PIK3R2 (UniProt O00459) | 0.002 | -0.058 | 0.272 | 0.024 | -0.007
PKP3 isoform 2 (UniProt Q9Y446) | -0.049 | 0.014 | 0.002 | 0.062 | -0.004
PTPN6 isoform 4 (UniProt P29350) | 0.12 | 0.029 | 0.063 | 0.047 | 0.133
PIK3CD (UniProt O00329) | -0.053 | 0.075 | 0.443 (active) | -0.027 | 0.043
PRKCSH isoform 2 (UniProt P14314) | 0.084 | -0.09 | -0.067 | -0.128 | -0.33
PDAP1 (UniProt Q13442) | 0.004 | 0.042 | 0.008 | 0.084 | -0.112
PTPN2 (UniProt P17706) | -0.031 | 0.017 | 0.023 | 0.007 | 0.012
PHKB isoform 3 (UniProt Q93100) | 0.015 | 0.011 | 0.042 | -0.012 | -0.066
PI4K2B (UniProt Q8TCG2) | -0.033 | 0.048 | 0.074 | 0.068 | 0.077
PSMB9 (UniProt P28065) | 0.074 | 0.159 | 0.111 | -0.095 | -0.013
PRKAB2 (UniProt O43741) | 0.1 | -0.012 | 0.009 | -0.047 | -0.418

Target | log2 fold change [1] | log2 fold change [2] | log2 fold change [3] | log2 fold change [4] | log2 fold change [5]
PFN1 (UniProt P07737) | -0.004 | 0.009 | 0 | -0.004 | -0.007
PTPN23 (UniProt Q9H3S7) | -0.033 | 0.011 | 0.007 | 0.024 | 0
PRAME (UniProt P78395) | -0.009 | 0.014 | 0.014 | -0.008 | 0.026
PELO (UniProt Q9BRX2) | -0.014 | 0.05 | 0.034 | 0.087 | 0.27
PTGS1 isoform 6 (UniProt P23219) | -0.007 | -0.035 | 0.077 | -0.026 | -0.11
PCBP2 isoform 3 (UniProt Q15366) | -0.011 | 0.017 | -0.041 | 0.061 | 0.05
PCF11 (UniProt O94913) | -0.135 | 0.018 | 0.022 | 0.008 | 0.079
QKI (UniProt Q96PU8) | -0.071 | -0.001 | -0.023 | 0.04 | -0.034
PGGT1B (UniProt P53609) | -0.055 | 0.021 | -0.013 | -0.004 | 0.064
PMPCA (UniProt Q10713) | 0.019 | 0.031 | 0.028 | -0.013 | -0.012
PTPN1 (UniProt P18031) | -0.006 | 0.008 | 0.01 | -0.026 | 0.005
PRKRA (UniProt O75569) | -0.002 | 0.027 | 0.031 | 0.029 | 0.036
PRKACA (UniProt P17612) | 0.029 | 0.019 | 0.008 | -0.013 | -0.245
PTK2 isoform 2 (UniProt Q05397) | 0.07 | 0.081 |  | -0.324 | 
PHKG1 isoform 2 (UniProt Q16816) |  |  | -0.375 | -0.054 | -0.493
PUS3 (UniProt Q9BZE2) | -0.006 | -0.089 | -0.073 | 0.082 | 0.135
PDE2A (UniProt O00408) | 0.012 | 0.067 | 0.163 | 0.039 | 0
PIAS2 (UniProt O75928) |  |  | 0.001 | 0.046 | 
PTGES2 (UniProt Q9H7Z7) | 0.166 | -0.119 | -0.101 | -0.006 | 0.014
PUF60 isoform 2 (UniProt Q9UHX1) | 0.091 | 0.109 | 0.035 |  | 0.238

Target | log2 fold change [1] | log2 fold change [2] | log2 fold change [3] | log2 fold change [4] | log2 fold change [5]
PRKAR2A (UniProt P13861) | 0.009 | 0.012 | 0.038 | -0.011 | 0.027
PSTPIP2 (UniProt Q9H939) | 0 | -0.01 | 0.046 | 0 | 0.027
PFDN2 (UniProt Q9UHV9) | 0.044 | -0.055 | -0.016 | -0.008 | 0.063
PYGO2 (UniProt Q9BRQ0) | 0.064 | 0.031 |  | 0.024 | 0.011
PCBP2 (UniProt F8VRH0) |  |  |  |  | 0.232
PDE4DIP (UniProt E9PS60) |  |  | 0.074 | -0.12 | -0.257
PPP1R11 (UniProt O60927) | -0.025 | -0.095 |  | 0.014 | 0.001
PRKD3 (UniProt O94806) | 0.035 | 0 | 0.206 |  | -0.386
PREP (UniProt H0Y5Y0) |  |  |  |  | 0.086
PNPLA4 (UniProt P41247) |  |  | -0.009 | 0.201 | -0.019
NA (UniProt Q4G0T1) |  |  |  | -0.027 | -0.025
PPP2R5B (UniProt Q15173) | -0.08 | -0.037 | -0.024 | -0.006 | 0.066
PRADC1 (UniProt Q9BSG0) | 0.267 | 0.021 |  | -0.029 | 0.018
POLR2B (UniProt P30876) | -0.021 | 0.024 | 0.019 | 0.021 | 0.013
PIP5K1A (UniProt Q99755) | -0.058 | 0.067 |  | 0.059 | -0.096
PFN3 (UniProt P60673) |  |  | 0.072 |  | -0.004
PHACTR4 isoform 2 (UniProt Q8IZ21) | 0.03 | 0 | 0.014 | 0.028 | 0.264
PWP1 (UniProt Q13610) | 0.041 | -0.041 | -0.052 | -0.004 | 0.088

Reference: the supplement of paper PMC10849652
